In the supplement of paper PMC6555819:

Assays:
Assay in all cases: PBM binding z-score (relative to random genomic background probes); higher = stronger binding; sequences stand for … in GC…GCGATTGACAGCGTAGAATGAAGG
[1] = test system: FXR:RXRa (NR concentration 270 nM, RXRa partner concentration 90 nM)
Procedure, shortened: (§1)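 Random background probes are the reference for binding z-scores. These scores derive from regression-normalized fluorescence on custom Agilent 4×180K protein-binding microarrays incubated 1 h with ligand-free nuclear receptor dimers. Binding was detected with antibodies against each partner (one per run).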

[2] = test system: LXRa:RXRa (NR concentration 270 nM, RXRa partner concentration 90 nM)
Procedure, shortened: as §1

[3] = test system: LXRa homodimer (NR concentration 270 nM)
Procedure, shortened: as §1

[4] = test system: LXRb:RXRa (NR concentration 270 nM, RXRa partner concentration 90 nM)
Procedure, shortened: as §1

[5] = test system: LXRb homodimer (NR concentration 270 nM)
Procedure, shortened: as §1

[6] = test system: PPARa:RXRa (NR concentration 270 nM, RXRa partner concentration 90 nM)
Procedure, shortened: as §1

[7] = test system: PPARg:RXRa (NR concentration 180 nM, RXRa partner concentration 90 nM)
Procedure, shortened: as §1

[8] = test system: PPARg:RXRa 270nM:90nM, anti-RXR (NR concentration 270 nM, RXRa partner concentration 90 nM)
Procedure, shortened: as §1

[9] = test system: PPARg:RXRa 30nM:10nM, anti-RXR (NR concentration 30 nM, RXRa partner concentration 10 nM)
Procedure, shortened: as §1

[10] = test system: PPARg:RXRa 90nM:30nM, anti-RXR (NR concentration 90 nM, RXRa partner concentration 30 nM)
Procedure, shortened: as §1

[11] = test system: PPARg:RXRa DBDmut IVT, anti-RXR (DBD mutation: RXRa K156A/R161A, NR concentration 270 nM, RXRa partner concentration 90 nM)
Procedure, shortened: as §1

[12] = test system: PPARg:RXRa IVT, anti-PPARg (NR concentration 270 nM, RXRa partner concentration 90 nM)
Procedure, shortened: as §1

[13] = test system: PPARg DBDmut:RXRa IVT, anti-PPARg (DBD mutation: PPARg1 K132A/R137A, NR concentration 270 nM, RXRa partner concentration 90 nM)
Procedure, shortened: as §1

[14] = test system: PPARg DBDmut IVT, anti-PPARg (DBD mutation: PPARg1 K132A/R137A, NR concentration 270 nM)
Procedure, shortened: as §1

[15] = test system: PPARg homodimer (NR concentration 180 nM)
Procedure, shortened: as §1

[16] = test system: PXR:RXRa (NR concentration 270 nM, RXRa partner concentration 90 nM)
Procedure, shortened: as §1

[17] = test system: PXR homodimer (NR concentration 270 nM)
Procedure, shortened: as §1

[18] = test system: RARa:RXR (NR concentration 270 nM, RXRa partner concentration 90 nM)
Procedure, shortened: as §1

[19] = test system: RARa homodimer (NR concentration 270 nM)
Procedure, shortened: as §1

[20] = test system: RARb:RXRa (NR concentration 270 nM, RXRa partner concentration 90 nM)
Procedure, shortened: as §1

Sequence	PBM binding z-score [1]	PBM binding z-score [2]	PBM binding z-score [3]	PBM binding z-score [4]	PBM binding z-score [5]	PBM binding z-score [6]	PBM binding z-score [7]	PBM binding z-score [8]	PBM binding z-score [9]	PBM binding z-score [10]	PBM binding z-score [11]	PBM binding z-score [12]	PBM binding z-score [13]	PBM binding z-score [14]	PBM binding z-score [15]	PBM binding z-score [16]	PBM binding z-score [17]	PBM binding z-score [18]	PBM binding z-score [19]	PBM binding z-score [20]
CCGACTGGGGCATAAGGTCACCATAAGCCAGCCC	3.25	3.18	0.732	2.78	-0.819	4.02	4.56	4.89	2.53	4.9	2.94	4.43	0.997	0.485	6.12	3.81	0.594	5.16	2.35	3.84
CGAACTAGGTCATTGACTGGACAGTGAATAGTAA	4.77	2.75	0.235	1.83	-0.381	4.74	7.36	6.43	3.34	5.78	8.06	8.06	5.21	5.65	0.956	0.89	0.0623	1.78	0.262	3.52
GCTTGTAGATCAACGTTAAGAAAGACTAAGCTAA	-0.519	-0.395	-0.371	-0.448	-0.769	-0.124	0.13	-0.0429	-0.364	-0.214	1.51	0.269	0.342	0.507	-0.243	-0.51	-0.226	-0.0818	-0.208	-0.508
CCTAGCGGGCCAGGGTCACTCAAGCATTTCGCTT	2.02	1.7	-0.501	1.75	-1.09	3.22	0.585	1.45	-0.704	0.334	-0.418	0.39	-1.58	-1.58	0.563	2.61	-0.612	3.38	-0.206	2.53
TCTAGCAGGCCAGATGGTCACTCAAGAGGTACGG	-1.05	-0.551	-0.782	-1.05	-1.42	-0.0486	0.594	0.971	1.81	1.28	0.614	-0.0638	-0.764	-0.948	-0.88	-0.46	-0.899	-0.205	-1.39	0.242
GATACAGGGTCAGCTAGAAGCCAGAGTATGGAAA	4.4	2.38	-0.483	2.13	-0.479	4.45	3.76	3.04	1.33	1.83	1.32	2.21	-0.0163	-0.227	2.08	1.64	0.0123	2.84	-0.0258	3.78
ATCTCTAGGTAACCAAGTTCAGTAAATGCCGAAC	0.686	1.04	1.15	1.1	0.894	1.29	0.842	1.1	0.556	0.989	3.43	2.97	1.54	2.29	1.32	2.05	1.79	1.07	0.775	1.2
TCAGACAGGTGAAGGTAACTCATGTACGCAGTCG	0.849	1.03	-0.116	0.964	-0.0252	1.26	0.954	2.14	4.07	2.81	2.93	1.04	0.0578	0.317	0.397	0.672	0.214	0.117	0.348	1.04
